A short description of this assay: In vitro enzyme assay to detect hydrolysis of chlorophenol red-beta-D-[…] directly proportional to the number of Toxoplasma stably expressing beta-galactosidase. Format: functional, organism-based, Toxoplasma gondii. Also on record: scale not given: in the data most compounds retested in dose-response had high values.

Screen size: about 85,000 compounds; about 440 (0.52%) showed an effect of 50% or more. The list comes from a sample in which strong results are over-represented; it also holds similar structures and randomly drawn compounds.

For the molecule `NCCc1ccc(Cl)s1`, the “Percent Effect” value (50 µM) is 19.11%. Same read-out and setting: then `NCCCN1CCN(c2ccccc2)CC1`, with 0.9017%; and `CCN1CCN(Cc2nnnn2C2CC2)CC1`, with 99.81%; and `NCCc1ccc(C(F)(F)F)cn1`, with -0.7951%. The same measure, in the same setting: then `CN1CCCN(C(=O)COc2ccc(Br)cc2)CC1`, with 68.33%.

For `CC(C)N1CCN(Cc2ccc(N)nc2)CC1`, for the setting “50 µM”, the “Percent Effect” value came to -5.951%. Take `CN1CCN2C(=O)N(C3CCCCC3)C[C@H]2C1`: the “Percent Effect” value (10 µM) was -2.107%.

In the case of `NCCC1COc2ccccc2O1` (stereo not drawn), the “Percent Effect” value (50 µM) was 1.961%. Still for that read-out and setting: to `N[C@H]1[C@@H]2CC[C@H]1CN(CCn1cc(Cl)cn1)C2` belongs 17.19%. As to `COC[C@H]1CCC[C@]12CN(Cc1cccc(C)n1)CCO2`, the “Percent Effect” value (10 µM) turned out to be 72.48%. For `CC1CNCCN1c1cccc2cnccc12` (stereo not drawn), the “Percent Effect” value (50 µM) was 3.081%. On the same count and under the same terms, to `COc1ccc(CN2CC[C@@]3(O)CCCC[C@H]3C2)cn1` belongs -5.926%. As for `CC(C)CC(=O)NC1CC2(CCN(CCF)CC2)Oc2ccccc21.O=C(O)C(F)(F)F` (stereo not drawn), where the note is “10 µM”, the “Percent Effect” value was -26.74%. For the molecule `COc1ccc(C)cc1CC(=O)N1CCN(CC(C)O)CC1` (stereo not drawn), the “Percent Effect” value (10 µM) came to -5.451%. On to `Cl.O=C1N(Cc2ccc(Cl)cc2)CCC12CCCNC2` (stereo not drawn), for which the “Percent Effect” value (10 µM) worked out at -3.809%.

As to `Cc1cc(C(=O)N2C[C@@H]3CCCN[C@@H]3C2)cc(C)n1`, the “Percent Effect” value (50 µM) turned out to be -13.26%. As to `O=C(O)C(F)(F)F.O=C(O)[C@]12CCCN(C3CCOC3)C[C@H]1CN(c1ncccn1)C2` (stereo partly drawn), under “10 µM”, the “Percent Effect” value is 3.821%. As for `CO[C@H]1CCN(c2ncc(F)cn2)[C@@H]2CN(Cc3ccco3)C[C@H]12.O=C(O)C(F)(F)F.O=C(O)C(F)(F)F`, the “Percent Effect” value (10 µM) is 10.96%. As for `CC(C)N1CCN(Cc2nnnn2C2CC2)CC1`, where the note is “50 µM”, the “Percent Effect” value was determined as -4.596%.

With `Cn1cc(CCN)nn1`, the “Percent Effect” value (50 µM) came to 26.5%. On the same count and under the same terms, to `CCc1nsc(N2CCNCC2)n1` belongs 12.31%. For the molecule `CCCn1nnnc1CN1CCN(CC)CC1`, the “Percent Effect” value (50 µM) is -8.148%. With `CC1CN(C)CCN1Cc1nc(N)nc(N(C)C)n1` (stereo not drawn), the “Percent Effect” value (50 µM) was 17%. On the same count and under the same terms, then `NCCC1CSc2ccccc2O1` (stereo not drawn), with 65.01%; and `CN1CCN(c2cccc(C#N)n2)CC1`, with 4.938%. With `CO[C@@H]1CCN(Cc2ccccn2)[C@@H]2CN(Cc3ccco3)C[C@@H]21.O=C(O)C(F)(F)F.O=C(O)C(F)(F)F.O=C(O)C(F)(F)F`, the “Percent Effect” value (10 µM) stood at 93.58%.

Take `COCCN1CCC2(COCc3cnc(N4CCOCC4)nc32)C1.O=C(O)C(F)(F)F` (stereo not drawn): where the note is “10 µM”, the “Percent Effect” value was -0.4992%. Turning to `NCC1CCN(CC(F)F)CC1`, the “Percent Effect” value (50 µM) was determined as 1.969%. For the molecule `CO[C@H]1CCN(Cc2ccccn2)[C@@H]2CN(Cc3ccco3)C[C@H]12.O=C(O)C(F)(F)F.O=C(O)C(F)(F)F.O=C(O)C(F)(F)F`, under “10 µM”, the “Percent Effect” value is on record as -1.554%. Regarding `O=C1C[C@H]2CC[C@@H](CN1)N2C1CSCCSC1`, the “Percent Effect” value (10 µM) is given as -1.323%.

In the case of `O=C(N[C@H]1COC[C@@H]1N1CCCC1)c1c[nH]nc1C1CCCCC1`, under “10 µM”, the “Percent Effect” value stood at 7.68%. Turning to `Cc1ccc(C(=O)N2C[C@@H]3OCCN(C)[C@@H]3C2)cn1.O=C(O)C(F)(F)F`, the “Percent Effect” value (10 µM) was 3.64%. In the case of `COc1ccc(C)cc1CC(=O)N1CCN(C)CC1`, for the setting “50 µM”, the “Percent Effect” value was found to be 93.86%. Turning to `Cc1cnc(N2CCNCC2)s1`, the “Percent Effect” value (50 µM) is 5.738%. In the case of `Fc1cnc(N2CCCC3(CCN(Cc4cccs4)C3)C2)nc1.O=C(O)C(F)(F)F.O=C(O)C(F)(F)F` (stereo not drawn), the “Percent Effect” value (10 µM) is recorded as -7.824%.

Regarding `Cc1ncc(C(=O)N2C[C@@H]3CCCN[C@@H]3C2)cn1`, the “Percent Effect” value (50 µM) is -7.245%. Consider `O=C1NC[C@H]2NCCC[C@@H]12`, for which the “Percent Effect” value (50 µM) amounted to -10.77%. On to `COC[C@@H]1CCC[C@]12CN(Cc1cccc(C)n1)CCO2.O=C(O)C(F)(F)F.O=C(O)C(F)(F)F`, for which, where the note is “10 µM”, the “Percent Effect” value is on record as -5.738%. For the molecule `CN1CCCN(C(=O)COc2ccc(C#N)cc2)CC1`, where the note is “50 µM”, the “Percent Effect” value was found to be 10.92%. Still for that read-out and setting: to `C1CC(NC2COC2)CCO1` belongs 12.23%; to `NC1CCN(CC(F)F)CC1`, 56.61%.

With `COc1cccc(C(C)N2CCNCC2)c1` (stereo not drawn), the “Percent Effect” value (50 µM) is reported as -0.2947%. The same measure, in the same setting: then `CC(C)(C)OC(=O)NC1CC2(CNC2)C1`, with -10.31%.

Regarding `CNC(CCO)Cc1ccccc1` (stereo not drawn), the “Percent Effect” value (50 µM) worked out at -16.85%. Still for that read-out and setting: then `Cc1ncc(C(=O)N2C[C@@H]3CCCN[C@@H]3C2)c(C)n1`, with 63.53%; and `NC1CCN(CC(F)F)C1` (stereo not drawn), with -7.731%. As to `Cc1nc(C(=O)N[C@H]2COC[C@@H]2N2CCCCC2)cs1`, the “Percent Effect” value (10 µM) was 24.19%. Regarding `CCOC[C@@H]1CCC[C@@]12CN(Cc1cccnc1)CCO2`, the “Percent Effect” value (10 µM) is on record as -14.2%. With `NCCc1cc(C(F)(F)F)ccn1`, the “Percent Effect” value (50 µM) was 99.23%.

With `c1nc(N2CCNCC2)c2sccc2n1`, the “Percent Effect” value (50 µM) was found to be 52.15%. Still for that read-out and setting: then `CC(c1nc(C(C)(C)C)no1)N1CCN(C)CC1` (stereo not drawn), with 8.823%. `CNC1CCNC1=O` (stereo not drawn): under “50 µM”, the “Percent Effect” value was 22.45%. Same read-out and setting: then `O=C1CC(c2cccnc2)=NCCN1`, with 42.08%; and `Cc1ccc([C@@H](O)CN)cc1`, with -14.41%. In the case of `NC1CCCCNC1=O` (stereo not drawn), the “Percent Effect” value (50 µM) was found to be 97.52%. Still for that read-out and setting: to `OCC1CCC2(CCCC2)CN1` (stereo not drawn) belongs 23.34%. As to `O=C(C[C@@H]1COC[C@H]2CN(Cc3cccnc3)C[C@@H]12)N1CCCC1.O=C(O)C(F)(F)F.O=C(O)C(F)(F)F`, the “Percent Effect” value (10 µM) is given as -13.82%.

For `CC(=O)N1N=C(c2cccnc2)CC1c1ccco1` (stereo not drawn), the “Percent Effect” value (50 µM) came to 88.79%. With `CC1CN(C)CCC1=O` (stereo not drawn), the “Percent Effect” value (50 µM) worked out at 95.15%. On the same count and under the same terms, to `CN1CCN(c2ncnc3ccsc23)CC1` belongs -1.262%; to `CN1CCCN(C(=O)COc2ccccc2)CC1`, -9.111%.

Take `c1cc2sccc2c(N2CCNCC2)n1`: the “Percent Effect” value (50 µM) was 13.67%. For the molecule `Clc1cnccc1CN1CCC2(CCOC2)C1` (stereo not drawn), for the setting “50 µM”, the “Percent Effect” value was found to be 3.263%. Still for that read-out and setting: to `COc1ccc(Cl)c(N2CCNCC2)c1` belongs 12.14%; to `COc1cccc(N2CCNCC2C)c1` (stereo not drawn), 93.04%.

Take `COCCN1C(=O)CC[C@@H]2[C@@H]1CCN2Cc1c(C)noc1C.O=C(O)C(F)(F)F`: the “Percent Effect” value (10 µM) was 17.34%.

On to `Fc1cnc(N2CCC3(CC2)CN(Cc2cccs2)CCO3)nc1.O=C(O)C(F)(F)F.O=C(O)C(F)(F)F`, for which the “Percent Effect” value (10 µM) came to 21.36%. Turning to `COCCNC(=O)[C@H]1C[C@@H]2CCN(Cc3ccncc3)C[C@H]2O1.O=C(O)C(F)(F)F.O=C(O)C(F)(F)F`, the “Percent Effect” value (10 µM) was 3.499%. Turning to `CCCN1CCN(Cc2nccn2C)CC1`, for the setting “50 µM”, the “Percent Effect” value turned out to be 5.907%. Turning to `COc1ccc(CCN)c(Cl)c1`, the “Percent Effect” value (50 µM) is 6.537%. The same measure, in the same setting: to `CCc1cnc(N2CCNCC2)s1` belongs 54.04%. With `COCCN1CCN(c2ccc(OC)cc2)CC1`, for the setting “50 µM”, the “Percent Effect” value was -4.401%. Same read-out and setting: then `Cc1cc(C(=O)N2CC[C@H]3CC[C@@H](C2)N3)nc(C)n1`, with 2.124%.

The values are drawn from ChEMBL document CHEMBL3988442, “University of Dundee, Small-Polar-MMV Screening Library” (2021).
